Among the data in PubChem BioAssay are composite z-score and z-score values, retold here.

Active and inactive are the calls of the source.

The test system of assay [1] is PRMT1 (protein arginine N-methyltransferase 1). Description: PRMT1 binders on small-molecule microarrays, primary screen, biochemical, small-molecule microarray, 635 nm fluorescence (AID 1088).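 Also: binding of Prmt1 protein to compounds spotted on small-molecule microarray slides.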 As to conditions: small-molecule microarray binding, higher = more signal.
Assay [2] is described as follows: yeast growth modulation, basal conditions, primary screen, YJM789 clinical isolate, OD600, 24 h (AID 1089).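 Also: growth of clinical yeast isolate S. cerevisiae YJM 789 seeded 1000 cells per well; test concentration not given here.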 The settings on record: S. cerevisiae YJM789 growth, higher = more signal, called active from +8 up or from −8 down.
Assay [3] in a line: fission yeast growth modulation, primary screen, strain 972, OD600, 24 h, no modulator (AID 1090).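 Also: basal condition with compound alone and no growth modifier present; test concentration not given here.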 The settings on record: S. pombe 972 growth, higher = more signal, called active from +8 up or from −8 down.
The nature of assay [4]: S. cerevisiae growth modulation with rapamycin, primary screen, strain BY4716, OD600, 96 h (AID 1091). Also: test concentration not given here. The settings on record: higher = more signal, called active from +8 up or from −8 down.
The target in assay [5] is Torsin-1A-interacting protein 2 (Homo sapiens) (UniProt Q8NFQ8). Put plainly: LULL1 binders on small-molecule microarray, primary screen, cell lysate, human LULL1 lysate, 635/667 nm fluorescence (AID 1092).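 Also: probe is lysate of COS7 cells overexpressing human LULL1; score merges per-feature 667 nm fluorescence with signal-to-noise.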 The settings on record: hLULL1 lysate binding, 635 nm fluorescence, higher = more signal.
Assay [6] is described as follows: E. coli growth modulation, two-sided OD650, primary screen, E. coli filamentation project, strain DRC41, 24 h (AID 1093).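 Also: MC1000 strain lacking acrAB efflux and sulA so SOS filamentation is blocked; test concentration not given here.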 The settings on record: OD650, 24 h, higher = more signal, called active from +8 up or from −8 down.
A short description of assay [7]: small-molecule microarray binders of probe aLefty2, primary screen, biochemical, biotinylated probe, 635/667 nm fluorescence (AID 1094).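 Also: score merges spot fluorescence near 667 nm with spot signal-to-noise ratio.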 The settings on record: higher = more signal.
Assay [8] deals with Noggin (protein binding on small-molecule microarray). Put plainly: Noggin binders on small-molecule microarray, primary screen, biochemical, 635/667 nm fluorescence (AID 1095).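 Also: score merges 667 nm feature fluorescence with signal to noise over triplicate slides.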 The settings on record: 635 nm fluorescence, higher = more signal.
The target of assay [9] is Neurogenic locus notch homolog protein 3 (Homo sapiens) (UniProt Q9UM47). Put plainly: NOTCH3 binders on small-molecule microarray, primary screen, biochemical, 635/667 nm fluorescence (AID 1096). The settings on record: NOTCH3 binding, 635 nm fluorescence, higher = more signal.
Assay [10] can be described thus: small-molecule microarray binders of probe aEGFR, primary screen, biochemical, biotinylated probe, 635/667 nm fluorescence (AID 1097).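 Also: probe is a biotinylated anti-EGFR antibody binding compounds printed on slides; score combines fluorescence near 667 nm and signal to noise of each spot.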 As to conditions: higher = more signal.

Chain of Torsin-1A-interacting protein 2 (Homo sapiens) (Q8NFQ8 whole entry, looked up): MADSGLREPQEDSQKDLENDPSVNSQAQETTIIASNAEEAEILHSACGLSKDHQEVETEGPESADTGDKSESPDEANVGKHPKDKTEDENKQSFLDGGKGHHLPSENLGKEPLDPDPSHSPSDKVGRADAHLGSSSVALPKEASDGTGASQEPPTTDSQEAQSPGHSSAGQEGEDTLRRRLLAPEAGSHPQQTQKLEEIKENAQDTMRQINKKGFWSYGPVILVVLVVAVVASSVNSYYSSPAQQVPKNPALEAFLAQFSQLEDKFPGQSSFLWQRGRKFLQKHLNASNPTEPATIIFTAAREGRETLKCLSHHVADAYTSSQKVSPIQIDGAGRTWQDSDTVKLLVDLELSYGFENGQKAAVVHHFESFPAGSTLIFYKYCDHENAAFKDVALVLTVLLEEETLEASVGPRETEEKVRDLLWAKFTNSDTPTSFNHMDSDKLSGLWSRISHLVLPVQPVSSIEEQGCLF
Chain of Neurogenic locus notch homolog protein 3 (Homo sapiens) (Q9UM47 whole entry, looked up): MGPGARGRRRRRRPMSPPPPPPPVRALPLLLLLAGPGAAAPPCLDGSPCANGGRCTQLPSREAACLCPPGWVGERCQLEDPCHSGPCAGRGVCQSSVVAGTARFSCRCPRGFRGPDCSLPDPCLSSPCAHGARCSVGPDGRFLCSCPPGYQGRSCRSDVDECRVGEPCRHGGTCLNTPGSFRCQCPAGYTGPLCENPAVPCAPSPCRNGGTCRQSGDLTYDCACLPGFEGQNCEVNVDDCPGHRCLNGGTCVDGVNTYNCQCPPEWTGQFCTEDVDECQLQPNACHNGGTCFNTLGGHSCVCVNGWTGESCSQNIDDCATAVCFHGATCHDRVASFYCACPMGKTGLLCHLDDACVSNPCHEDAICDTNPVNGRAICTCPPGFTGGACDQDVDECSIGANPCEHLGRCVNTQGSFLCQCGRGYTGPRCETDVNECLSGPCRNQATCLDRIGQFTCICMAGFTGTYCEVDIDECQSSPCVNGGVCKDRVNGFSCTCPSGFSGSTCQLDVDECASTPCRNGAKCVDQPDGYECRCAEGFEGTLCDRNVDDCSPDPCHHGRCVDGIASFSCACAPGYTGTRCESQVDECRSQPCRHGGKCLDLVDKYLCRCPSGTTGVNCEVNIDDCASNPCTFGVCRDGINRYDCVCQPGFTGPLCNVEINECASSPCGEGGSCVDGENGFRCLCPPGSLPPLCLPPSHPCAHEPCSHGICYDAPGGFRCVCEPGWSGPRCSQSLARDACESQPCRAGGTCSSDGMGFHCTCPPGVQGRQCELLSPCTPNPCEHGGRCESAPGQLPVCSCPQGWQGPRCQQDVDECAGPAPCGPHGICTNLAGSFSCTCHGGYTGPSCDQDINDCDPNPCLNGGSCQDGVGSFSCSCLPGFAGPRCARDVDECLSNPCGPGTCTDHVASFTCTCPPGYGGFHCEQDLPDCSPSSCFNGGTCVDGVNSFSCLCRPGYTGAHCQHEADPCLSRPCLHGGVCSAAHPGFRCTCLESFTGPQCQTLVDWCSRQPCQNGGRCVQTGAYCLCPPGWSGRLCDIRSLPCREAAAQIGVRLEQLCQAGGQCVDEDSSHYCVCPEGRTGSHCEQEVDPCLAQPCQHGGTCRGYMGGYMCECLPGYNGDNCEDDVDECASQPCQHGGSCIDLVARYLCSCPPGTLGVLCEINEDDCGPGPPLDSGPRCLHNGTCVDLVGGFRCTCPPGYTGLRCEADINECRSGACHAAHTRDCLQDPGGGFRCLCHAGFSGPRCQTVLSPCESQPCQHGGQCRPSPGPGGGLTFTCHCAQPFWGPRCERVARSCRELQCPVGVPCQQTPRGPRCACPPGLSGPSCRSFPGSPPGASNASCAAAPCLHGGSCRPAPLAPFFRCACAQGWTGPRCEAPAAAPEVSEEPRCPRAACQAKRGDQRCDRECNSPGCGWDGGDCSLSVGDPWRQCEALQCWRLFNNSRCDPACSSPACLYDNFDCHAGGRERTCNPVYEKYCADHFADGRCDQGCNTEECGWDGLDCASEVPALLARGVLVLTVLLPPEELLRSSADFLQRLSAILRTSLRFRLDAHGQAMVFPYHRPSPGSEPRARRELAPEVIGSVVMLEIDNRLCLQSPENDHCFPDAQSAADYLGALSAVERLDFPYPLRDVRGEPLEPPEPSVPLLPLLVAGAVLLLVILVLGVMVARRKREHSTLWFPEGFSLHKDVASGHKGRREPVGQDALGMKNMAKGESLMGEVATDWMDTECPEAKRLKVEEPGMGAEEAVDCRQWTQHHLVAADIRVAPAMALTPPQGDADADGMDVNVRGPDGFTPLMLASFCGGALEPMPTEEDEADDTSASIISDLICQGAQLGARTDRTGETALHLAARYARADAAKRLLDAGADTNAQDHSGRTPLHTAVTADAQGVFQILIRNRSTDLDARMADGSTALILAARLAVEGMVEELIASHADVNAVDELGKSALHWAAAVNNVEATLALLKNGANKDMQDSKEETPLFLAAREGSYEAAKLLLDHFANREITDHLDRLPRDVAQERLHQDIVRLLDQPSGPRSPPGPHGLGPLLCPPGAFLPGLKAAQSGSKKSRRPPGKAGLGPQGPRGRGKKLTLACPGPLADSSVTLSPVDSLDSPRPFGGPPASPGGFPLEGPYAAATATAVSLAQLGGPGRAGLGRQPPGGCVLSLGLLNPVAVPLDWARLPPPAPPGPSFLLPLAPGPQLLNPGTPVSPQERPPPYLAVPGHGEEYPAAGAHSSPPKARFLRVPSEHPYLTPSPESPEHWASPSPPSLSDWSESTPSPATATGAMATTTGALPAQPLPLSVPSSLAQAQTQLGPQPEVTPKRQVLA

In the case of `CC(=O)NCCCC[C@@H]1NC(=O)[C@H]2C[C@@H](C(=O)O)[C@@H](c3ccc(O)cc3)N2C1=O`, the composite z-score was 1.55 in assay [1]; 2.84 in [5]; 0.14 in assay [7]; 1.67 in [8]; 1.04 in assay [9]; 0.138 in assay [10]. For the same compound, the z-score is 2.13 (inactive) in [2], -2.62 (inactive) in assay [3], 2.72 (inactive) in assay [4] and -0.817 (inactive) in [6].

For `CN1CCC(CCCO)=CC1c1cccs1` (stereo not given), the composite z-score in [1] is -0.0029; in assay [5], -0.93; in [7], -0.166; in assay [8], 0.0615; in [9], 0.0121; in assay [10] it was -0.108. Moreover, the z-score in assay [2] is -1.69 (inactive); in [3], -0.327 (inactive); in assay [4], -0.489 (inactive); in assay [6], 0.345 (inactive).

Take `CC1CC/C=C\[C@H]2OC34C=CCN(Cn5nnc6ccccc65)C(=O)[C@H]3N(CCCCCO)C(=O)[C@@H]4C2C(=O)O1` (stereo not given in full): the composite z-score is 0.547 in assay [1]; 2.47 in assay [5]; -0.169 in assay [7]; -0.355 in [8]; -0.432 in [9]; -0.18 in assay [10]. Also, the z-score is 0.31 (inactive) in [2], 0.423 (inactive) in assay [3], -0.644 (inactive) in [4] and 0.752 (inactive) in assay [6].
